Assay [1] is described as follows: qHTS assay to identify small molecule antagonists of the retinoid acid receptor (RAR) signaling pathway - cell viability counter screen (AID 1159551). Further: nearly all actives have a fitted effect of over 35% in size. Further: potency means the concentration at half of the fitted maximal effect. The essentials:
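C3RL4 RARE-luciferase line; cpds + retinol 1 uM final, 6 h, 37 C/5% CO2; CellTiter-Glo ATP luminescence, 30 min RT.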
Background: In qHTS, concentration-response curves come from the screen itself.

A short description of assay [2]: qHTS assay to identify small molecule agonists of the retinoic acid receptor (RAR) signaling pathway (AID 1159553). The essentials: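 RARE-luc C3RL4 cells; overnight attachment 37 C/5% CO2; compound (DMSO) 6 hr; luciferase reagent, 30 min RT; luminescence read-out.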
The nature of assay [3]: qHTS assay to identify small molecule antagonists of the estrogen related receptor (ERR) signaling pathway from Tox21 library - cell viability counter screen (AID 1224834). Further: nearly all actives have a fitted effect of over 30% in size. Further: potency means the concentration at half of the fitted maximal effect. In outline:
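Multiplexed viability counter screen in ERR cells: 17.5 h compound exposure at 37 C, CellTiter-Fluor added, 30 min at 37 C/5% CO2, fluorescence read.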

Assay [4] can be described thus: qHTS assay to identify small molecule antagonists of the estrogen related receptor (ERR) signaling pathway - cell viability counter screen (AID 1224818). Further: series mostly up to about 46 µM. The essentials: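 Fluorescence from CellTiter-Fluor, read 30 min after reagent addition at 37 C, measured viability of ERR cells exposed to compounds for 17.5 h. Cells had settled 6 h before dosing.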
A short description of assay [5]: qHTS assay to identify small molecule antagonists of the estrogen related receptor (ERR) signaling pathway (AID 1224819; further: nearly all actives have a fitted effect of over 50% in size; further: potency means the concentration at half of the fitted maximal effect). The essentials: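 Luminescence readout (One-Glo, 30 min, RT) of ERR cell line after 18 h compound exposure at 37 C; cells seeded 2,000/well, pre-incubated 6 h, compounds pinned from DMSO stocks.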
A short description of assay [6]: qHTS assay to identify small molecule agonists of the estrogen related receptor (ERR) signaling pathway (AID 1224820). In outline: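 An ERR cell line provided by NTP was seeded at 2,000 cells per well and allowed to settle for 6 h before compounds in DMSO were added. After 18 h at 37 C, luciferase activity was measured by One-Glo luminescence.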
In assay [7] the test system is estrogen-related receptor alpha (ERRalpha) with PGC-1alpha coactivator, human. The experiment in a line: qHTS assay to identify small molecule antagonists of the estrogen related receptor signaling pathway with the pleiotropic PPARgamma coactivator (PGC) (AID 1224821; calls by dose curve;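 further: series mostly up to about 46 µM; lower luminescence signal means antagonism of PGC/ERR signalling; nearly all actives have a fitted effect of over 50% in size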). In outline: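 A PGC/ERR cell line supplied by NTP is seeded, allowed 6 h at 37 C, and treated with test compounds in DMSO for 18 h. Signal is then measured as luciferase luminescence using One-Glo.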

The nature of assay [8]: qHTS assay to identify small molecule antagonists of the estrogen related receptor signaling pathway with the pleiotropic PPARgamma coactivator (PGC) cell viability counter screen (AID 1224822; further: potency means the concentration at half of the fitted maximal effect; on viability change, negative = cytotoxic: series mostly up to about 46 µM). In outline: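 Fluorescence read-out of CellTiter-Fluor after 30 min at 37 C; PGC/ERR cells, 2,000 per well, had been exposed to DMSO-dissolved compounds for 17.5 h following a 6 h pre-incubation.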

A short description of assay [9]: qHTS assay to identify small molecule agonists of the estrogen related receptor signaling pathway with the pleiotropic PPARgamma coactivator (PGC) (AID 1224823). The essentials:
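Compounds dissolved in DMSO are added by pin tool to PGC/ERR cells that have settled for 6 h, and incubation continues 18 h at 37 C. Reporter output is measured as One-Glo luminescence.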

Each structure is given as a SMILES string. Results filed as inconclusive are left out. A number with no mark means an inactive call. Calls of active or inactive are those of the source. Unless noted, the call rests on the fitted dose curve; in most records, active means well fitted curve in the direction sought with a large enough effect in the repeat runs; inconclusive means weak or mixed curves; inactive means no such curve, though single readings can be large; an effect the other way counts as inactive or inconclusive.
On the % scale 0 is the no-effect control and ±100 the full control effect.

`C=CC(=O)OCCC#N`: the Potency entry in assay [1], in assay [2] and in assay [3] was “inactive” each time.
As for `COC(=O)NCCC[Si](OC)(OC)OC`, the Potency result in assay [1] and in assay [3] was “inactive” in each case.
As to `CC(C)(c1cc(Br)c(OCCO)c(Br)c1)c1cc(Br)c(OCCO)c(Br)c1`, the Potency result in [1] and in assay [2] was “inactive” each time. The Potency in assay [3] is 42.3 µM (active).
On to `C=CCCCCCCC=C`, for which the Potency entry in assay [1] and in assay [3] was “inactive” in each case.
Regarding `CC1CCCCN1CCCOC(=O)c1ccc(OC2CCCCC2)cc1` (stereo not drawn), the Potency entry in assay [1] and in [2] was “inactive” in each case.
For `c1cc(OCC2CO2)cc(OCC2CO2)c1` (stereo not drawn), the Potency result in [1] is “inactive”. Also, the Potency in [3] was 60.6 µM (active).
`CC(C)OC(=O)c1cc(C(=O)OC(C)C)cc([N+](=O)[O-])c1`: the Potency entry in assay [1], in assay [4], in assay [5], in assay [8] and in assay [3] was “inactive” each time. In addition, the outcome in assay [6], in [7] and in [9] was inactive.
In the case of `C[C@@]12C(=O)OC(=O)[C@]1(C)C1CCC2O1`, the Potency in assay [1] was 8.41 µM (active); in assay [3], 6.68 µM (active).
With `C/C=C/c1ccc(OC)c(OC)c1`, the Potency result in [1] and in [3] was “inactive” in each case.
`O=C(O)CCn1c2c(c3ccccc31)C[C@H](NS(=O)(=O)c1ccc(F)cc1)CC2`: the Potency result in assay [1] and in assay [3] was “inactive” each time.
For `C=CC(=C)CC/C=C(\C)CCC=C(C)C`, the activity change, negative = cytotoxicity in assay [1] was -0.128% [at 19 µM]. In assay [3], the viability change, negative = cytotoxic was 0.736% [at 19 µM].
For the compound `CN(C)CCOC(c1ccccc1)c1ccccc1` (tested in a mixture with another compound), the Potency result in assay [1] and in assay [3] was “inactive” throughout.
`O=Cc1ccc(F)cc1`: the Potency entry in assay [1] and in [3] was “inactive” throughout.
Turning to `Oc1c(Br)cc(Br)c2cccnc12`, the Potency entry in assay [1] and in assay [2] was “inactive” throughout. Further, in assay [3], the Potency is 23.7 µM (active).
Turning to `CCCCCCC(C)Nc1ccc(Nc2ccccc2)cc1` (stereo not drawn), the Potency result in assay [1] and in assay [2] was “inactive” in each case.
With `Brc1ccccc1-c1ccccc1`, the Potency result in [1], in assay [2], in assay [4], in assay [5] and in assay [3] was “inactive” throughout. Besides, the compound was classed as inactive in assay [6] and in assay [9].
Regarding `O=C1c2c(O)ccc(O)c2C(=O)c2c(NCCNCCO)ccc(NCCNCCO)c21`, the Potency entry in assay [4] was “inactive”. The Potency in [5] is 1.44 µM (active).
Regarding `O=C1NCN(c2ccccc2)C12CCN(CCCC(c1ccc(F)cc1)c1ccc(F)cc1)CC2`, the figures for the Potency in assay [5] and in assay [8] were 23.7 µM (active) and 22.8 µM (active), respectively. In addition, the call in [7] was inactive.
Consider `CC1=C(/C=C/C(C)=C/C=C/C(C)=C/C(=O)Nc2ccc(O)cc2)C(C)(C)CCC1`, for which, in [7], the call was inactive. In [8], the Potency was 13.9 µM (active).

Source of the values: PubChem BioAssay (Tox21).
